Test results reported in PubChem BioAssay AID624335 (National Center for Advancing Translational Sciences (NCATS), 2012).
The source made the active and inactive calls. Calls follow the shape of the dose curve; as a rule, active = well fitted curve in the direction sought with a large enough effect; inactive = flat fitted curve, though single readings scatter.

test: Quantitative high throughput screen for delayed death inhibitors of the malarial parasite plastid: Hit Validation with 3D7 at 96 hr using Flow Cytometry; settings: P. falciparum 3D7 in erythrocytes, SYBR/MitoTracker flow cytometry
Text: The goal of this screen is to discover new antimalarial compounds that act by inhibiting the development of the apicoplast organelle in the malarial parasite Plasmodium falciparum. Some antibiotics, such as azithromycin and tetracycline, are known to interfere with the apicoplast translational machinery, and have a potent antimalarial effect. […] We developed a cell-based quantitative high throughput screen that leverages this "delayed death" phenotype to enrich for compounds that target the apicoplast. To detect small molecules that cause the delayed death phenotype, erythrocytes infected with firefly luciferase-expressing parasites were incubated with compounds for either one or two generations, corresponding to 48 and 96 hours, respectively. Growth inhibition was detected by a decrease in luciferase activity. Compounds that inhibited parasite growth in the second generation at least five-fold more potently than in the first generation were defined as delayed death inducing. These compounds were selected for confirmatory screening using a flow cytometry based assay. This hit validation assay used the 3D7 cell line and measured at 96 hours. NIH Molecular Libraries Probe Production Network [MLPCN] NIH Chemical Genomics Center [NCGC] MLPCN Grant: R21 NS059500 Assay Provider: David Fidock and Eric Ekland, Columbia University
Test compounds were diluted in 20 microliters of complete media (RPMI 1640 with 0.5% w/v Albumax (GIBCO), 24 mM sodium bicarbonate (Sigma) and 10 ug/mL gentamycin (Gibco)) in clear 384-well plates (Greiner). All liquid handling was conducted using a Bio Tek Precision 2000 pipetting system. Twenty microliters of infected erythrocytes, 0.2% parasitemia (for 48 hour time points) or 0.1% parasitemia (for 96 hour time points) were added to the compound dilutions (1% hematocrit, final concentration; 40 microliters, total culture volume). The assay plates were incubated for 48 hours, or 96 hours, at 37 masculine C in a humidified chamber (Billups- Rothenberg, Del Mar, CA, USA), gassed with 5%CO2/5%O2/ 90%N2. After two generations (96hours), 5 microliters of culture were harvested and transferred to a second 384 well plate for fluorescent staining. Samples were stained with 30 microliters of 2 x SYBR Green I (Invitrogen) and 150nM MitoTracker Deep Red (Invitrogen) diluted in 0.9% NaCl, 0.2% dextrose (Baxter) supplemented with 2.5% Fetal Calf Serum (Gibco) (saline/FCS). Mature erythrocytes lack nuclei and mitochondria, therefore only parasitized erythrocytes retain the SYBR Green I and MitoTracker Deep Red. After 30 minutes at 37 masculine C, the stained cells were diluted in an additional 60 microliters of saline/FCS. The samples were harvested directly from the 384 well plate using a Hypercyt High Capacity Flow Platform (Intellicyt) paired with a C6 Flow Cytometer (Accuri). The flow cytometry files were analyzed using FlowJo software (FlowJo).

Compound | Potency
O=C(c1ccc([N+](=O)[O-])cc1)n1nc(-c2ccccc2)nc1NCc1ccc(F)cc1 | 19.3 µM (active)
Cc1ccc(-n2c(-c3ccc(Cl)cc3)c[n+]3c2CCC3)cc1 | 0.15 µM (active)
